Source: PubChem
HP1b binding inh: HTS for Inhibitors of HP1-beta Chromodomain Interactions with Methylated Histone Tails; Potency, µM (series often up to 114 µM), most hits filed as inhibitors; AID 540317, 2011; Chromobox protein homolog 1 (Homo sapiens), P83916; AlphaScreen HP1-beta / biotin-H3K9me3 peptide binding; 390,000 tested, 0.56% active; further: nearly all actives have a fitted effect of over 70% in size
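Compound inhibition of the preformed complex between 50 nM HP1-beta and 50 nM biotinylated H3K9me3 peptide was read by AlphaScreen. Buffer was PBS pH 7.4 with 0.01% Tween-20. Incubations ran 30 min at room temperature, with 10 ug/mL donor/acceptor beads.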
JMJD2A Tudor inh: qHTS Assay for Inhibitors of JMJD2A-Tudor Domain; AlphaScreen JMJD2A-Tudor / H3K4me3 peptide binding; Potency, µM (titrated, usually from 114 µM), actives largely listed as inhibitors; Lysine-specific demethylase 4A (Homo sapiens), O75164; 390,000 tested, 4.4% active; AID 504339, 2011; further: nearly all actives have a fitted effect of over 50% in size
G9a inh: qHTS Assay for Inhibitors of Histone Lysine Methyltransferase G9a; G9a H3K9 monomethylation, AlphaScreen, 2 h; Histone-lysine N-methyltransferase EHMT2 (Homo sapiens), Q96KQ7; Potency, µM (series often up to 102 µM), most hits filed as inhibitors; 350,000 tested, 8.8% active; further: nearly all actives have a fitted effect of over 75% in size
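Quantitative HTS format: methyltransferase activity on a biotin-tagged H3K9 peptide is measured by AlphaScreen, using a rabbit anti-monomethyl-H3K9 antibody with streptavidin donor and anti-IgG acceptor beads. Final levels are 20 nM enzyme, 500 nM peptide, 20 uM SAM; 2 h RT.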
Sfp inh: qHTS Assay for Inhibitors of Bacillus subtilis Sfp phosphopantetheinyl transferase (PPTase). Potency, µM, hits mostly inhibitors. AID 1490, 2009. 4'-phosphopantetheinyl transferase ffp (Bacillus subtilis), Q9F4F7. 310,000 tested, 3.5% active. Biochemical Sfp PPTase activity, qHTS;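 further: the enzyme is Sfp with the accession as filed and its product quenches rhodamine fluorescence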
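Buffer: 50 mM Hepes-Na pH 7.6, 10 mM MgCl2, 0.01% Nonidet P-40, 0.01% BSA. Enzyme 15 nM, pre-exposed to compound 15 min; substrates then added and fluorescence change tracked over 30 min.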
L3MBTL1 block: qHTS Assay for the Inhibitors of L3MBTL1; AID 485360, 2010; 230,000 tested, 0.66% active; Potency, µM (highest dose often 57.1 µM), actives largely listed as inhibitors; Lethal(3)malignant brain tumor-like protein 1 (Homo sapiens), Q9Y468; AlphaScreen L3MBTL1–H3K9me1 peptide binding; further: nearly all actives have a fitted effect of over 60% in size
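AlphaScreen proximity signal between nickel-chelate acceptor and streptavidin donor beads (final 10 ug/mL) reports binding of 50 nM L3MBTL1 to 75 nM biotin-H3 K9me1 peptide; complex incubated with compounds 30 min at room temperature; cefsulodin titration as control.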
BAZ2B inh: qHTS Assay for Inhibitors of BAZ2B; AlphaScreen BAZ2B-H3K14Ac peptide displacement; Potency, µM (doses to about 114 µM), most hits filed as inhibitors; Bromodomain adjacent to zinc finger domain protein 2B (Homo sapiens), Q9UIF8; 360,000 tested, 4.4% active; further: nearly all actives have a fitted effect of over 60% in size
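AlphaScreen luminescence quantifies BAZ2B engagement of H3K14Ac peptide; the protein and biotinylated peptide are both at 50 nM final, buffer PBS pH 7.4 with 0.01% Tween-20, all steps at room temperature.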
A number is an active result; ! = not active in a repeat; [ ] = remark or other dose. A selection: hits, their analogues and other compounds. The true share with any hit is near 12%. The call rests on the fitted dose curve; in most records, active means well fitted curve in the direction sought with a large enough effect; inconclusive means small, poorly fitted or top-dose-only effect, or another doubt; inactive means no such curve, though single readings can be large; an effect the other way counts as inactive or inconclusive.

Screening CCN(CC)S(=O)(=O)c1ccc(C)c(NC(=S)NC2CCCCC2)c1 returned HP1b binding inh inactive, JMJD2A Tudor inh inactive, G9a inh inactive, Sfp inh inactive, L3MBTL1 block inactive and BAZ2B inh inactive.
`O=S(=O)(Nc1nc2n(n1)C(c1ccccc1)C=C(c1ccc(Cl)cc1)N2)c1ccccc1` (stereo not drawn) gave HP1b binding inh inactive, JMJD2A Tudor inh inactive, G9a inh inconclusive and BAZ2B inh 79µM.
For COc1ccc(S(=O)(=O)N(CCc2ccccc2)CC(=O)NCc2ccccc2)cc1OC the results were HP1b binding inh inactive, JMJD2A Tudor inh inactive, G9a inh inactive and BAZ2B inh inactive.
`O=C(CN1CCN(Cc2ccc(F)cc2)C1=O)NCc1ccc(F)cc1` gave HP1b binding inh inactive, JMJD2A Tudor inh inactive, G9a inh inactive and BAZ2B inh inactive.
For Cc1cc(C)nc(N/N=C/C2=C(N3CCOCC3)C(=C/c3ccccc3)/CC2)n1 the results were HP1b binding inh inactive, JMJD2A Tudor inh inactive, G9a inh 10µM, Sfp inh inactive, L3MBTL1 block inactive and BAZ2B inh inconclusive.
COc1cc(S(=O)(=O)NCCc2c(C)[nH]c3ccccc23)c(C)cc1C was read as HP1b binding inh inconclusive, JMJD2A Tudor inh 28µM, G9a inh inconclusive and BAZ2B inh 35µM.
For CN1/C(=C\C(=O)CSc2nnc(N)s2)C(C)(C)c2ccccc21 the results were HP1b binding inh inactive, JMJD2A Tudor inh inactive, G9a inh inactive, Sfp inh inactive, L3MBTL1 block inactive and BAZ2B inh inactive.
Screening CCOc1cc2[nH]c(=S)n(Cc3ccc(C(=O)NCCCN(CC)CC)cc3)c(=O)c2cc1OCC returned HP1b binding inh inactive, JMJD2A Tudor inh inconclusive, G9a inh 35.5µM, Sfp inh inactive and BAZ2B inh inactive.
Screening Cc1nc2ccccn2c1-c1csc(Nc2ccc(C(=O)O)cc2)n1 returned HP1b binding inh inactive, JMJD2A Tudor inh inactive, G9a inh inconclusive, Sfp inh inactive and BAZ2B inh inconclusive.
Screening Cc1ccc(OCc2nc(C#N)c(NCCc3ccccc3)o2)cc1 returned HP1b binding inh inactive, JMJD2A Tudor inh inactive, G9a inh inconclusive and BAZ2B inh inconclusive.
`Cc1c(C(=O)Nc2ccc(F)cc2F)oc2c1-c1nn(Cc3c(F)cccc3Cl)cc1CC2` gave HP1b binding inh inactive, JMJD2A Tudor inh inactive, G9a inh inactive and BAZ2B inh inactive.
`Cc1cc(Br)ccc1OCCCCNCCO` gave HP1b binding inh inconclusive, JMJD2A Tudor inh 3.16µM, Sfp inh inactive, L3MBTL1 block inactive and BAZ2B inh inconclusive.
For Cc1ccc2nc(SCC(=O)O)nc(C)c2c1 the results were HP1b binding inh inactive, JMJD2A Tudor inh inactive, G9a inh inactive[2.33 µM], Sfp inh inactive and BAZ2B inh inactive.
For Cc1nccn1CC(=O)N/N=C/c1ccccc1O the results were HP1b binding inh inactive, JMJD2A Tudor inh 56.2µM, Sfp inh inactive, L3MBTL1 block inactive and BAZ2B inh 44.7µM.
For C#CC(C)OC(=O)Nc1cccc(Cl)c1 (stereo not drawn) the results were Sfp inh inactive.
`Cc1nc(N2CCN(C)CC2)c2sc(=S)n(-c3ccccc3)c2n1` gave HP1b binding inh inactive, JMJD2A Tudor inh inactive, G9a inh 40µM, Sfp inh inactive, L3MBTL1 block inconclusive and BAZ2B inh inactive.
Screening CCc1ccc(-c2ccc3nnc(SCC(=O)Nc4cccc(C(C)=O)c4)n3n2)cc1 returned HP1b binding inh inactive, JMJD2A Tudor inh inactive, G9a inh inconclusive and BAZ2B inh inactive.
For C=CC[n+]1c(-c2ccc(OC)c(OC)c2)csc1NNC(=O)Nc1ccccc1 the results were HP1b binding inh inconclusive, JMJD2A Tudor inh inconclusive, G9a inh inconclusive, Sfp inh inactive, L3MBTL1 block inactive and BAZ2B inh 32µM.
`CCN(CC)c1ccc(NC(=O)c2cccn2-c2nnc(N3CCCCC3)s2)c(C)c1` gave HP1b binding inh inconclusive, JMJD2A Tudor inh 50µM, G9a inh inconclusive and BAZ2B inh 32µM.
Screening CCN1CCCC1Cn1c(-c2ccccc2)nc2c(NCc3ccccc3)nc(C)nc21 (stereo not drawn) returned Sfp inh inactive.
`O=C(CC(Nc1ccccc1Cl)C(=O)OCC(=O)c1cccs1)c1ccccc1` (stereo not drawn) gave HP1b binding inh inactive, JMJD2A Tudor inh inactive, G9a inh 10µM, Sfp inh 45µM, L3MBTL1 block inactive and BAZ2B inh inactive.
COc1ccc(NC(=O)COc2ccc(-c3nn(C)c(=O)c4ccccc34)cc2)cc1 was read as HP1b binding inh inactive, JMJD2A Tudor inh 45µM!, G9a inh inactive, Sfp inh inactive, L3MBTL1 block inactive and BAZ2B inh inactive.
Cc1ncc(CO)c2c1Oc1nc(-c3ccccc3)nc(SCC(=O)N3CCOCC3)c1C2 was read as HP1b binding inh inactive, JMJD2A Tudor inh inactive, G9a inh 31.6µM, Sfp inh inactive and BAZ2B inh inactive.
O=C(CCc1ccccc1)Nc1nnc(-c2cccs2)o1 was read as HP1b binding inh inactive, JMJD2A Tudor inh inactive, G9a inh inconclusive, Sfp inh inactive and BAZ2B inh inactive.
CC(=O)/C(=N\Nc1ccc(Cl)cc1)Sc1nnc(-c2ccccc2)n1-c1ccccc1 was read as HP1b binding inh inactive, JMJD2A Tudor inh inconclusive, G9a inh 6.3µM, Sfp inh inactive, L3MBTL1 block inactive and BAZ2B inh inactive.
`CN(C(=S)NC(=O)c1ccc(F)cc1)C1CCCCC1` gave HP1b binding inh inactive, JMJD2A Tudor inh inactive, G9a inh inactive, Sfp inh inactive and BAZ2B inh inactive.
For CCCCCC(=O)CC[C@@H]1[C@@H](C/C=C\CCCC(=O)O)[C@@H](O)C[C@H]1O the results were Sfp inh inactive.
Screening Cc1cc(C)c(NC(=O)C2CCN(c3nc4ccccc4n4cccc34)CC2)c(C)c1 returned HP1b binding inh inactive, JMJD2A Tudor inh inconclusive, G9a inh inconclusive and BAZ2B inh inactive.
For O=C(NN1C(=O)/C(=C/C=C/c2ccco2)SC1=S)c1ccncc1 the results were HP1b binding inh 12.6µM, JMJD2A Tudor inh 14.1µM, G9a inh 3.98µM, Sfp inh 7.94µM and BAZ2B inh 5.62µM.
`O=C(Nc1nc(-c2ccc(Br)cc2)ns1)c1ccc(F)cc1` gave HP1b binding inh inactive, JMJD2A Tudor inh inactive, G9a inh inactive and BAZ2B inh inactive.
